Measurements as given in PubChem BioAssay AID651642 (Sanford-Burnham Center for Chemical Genomics, 2012).
The source made the active and inactive calls.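 The calls were made as follows: active = average half-effect concentration of 10 µM or less in every one of the four cell panels; inactive = the rest.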

Each molecule was assayed on HL-1 (assay: protection of cardiomyocytes from stress damage, SAR follow-up, cell-based, panel, H9c2 and HL-1, H2O2, 2-deoxyglucose, ATP luminescence (AID 651642;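 also: plate controls were H2O2 plus DMSO for no effect and cells kept without H2O2 for full effect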)). Settings: H9c2/HL-1 cardiomyocyte H2O2 oxidative damage, mean of runs; activity: with H2O2, at 0.154 µM; outcome: with H2O2.

| Structure (SMILES) | activity |
| --- | --- |
| COc1ccc2c(c1OC)C(=O)N1c3ccccc3C(=O)N(Cc3ccccc3F)C21 (stereo not drawn) | 4.24% (inactive) |
| COc1ccc2c(c1OC)C(=O)N1c3ccccc3C(=O)N(Cc3ccncc3)C21 (stereo not drawn) | 0.0397% (inactive) |
| CCOC(=O)c1cccc(NC(=O)c2cc(-c3cc(OC)c(OC)c(OC)c3)nc3ccc(OC)cc23)c1 | 8.27% (inactive) |
| COc1cc(-c2cc(C(=O)Nc3cccc(C(C)=O)c3)c3ccccc3n2)cc(OC)c1OC | -1.02% (active) |
| CCOC(=O)c1cccc(NC(=O)c2cc(-c3cc(OC)c(OC)c(OC)c3)nc3cc(Cl)ccc23)c1 | 1.44% (inactive) |
| COc1ccc2c(c1OC)C(=O)N1c3ccccc3C(=O)N(Cc3ccc(C)cc3)C21 (stereo not drawn) | 9.89% (inactive) |
| COc1cc(-c2cc(C(=O)Nc3cccc(C(C)=O)c3)c3ccc(Cl)cc3n2)cc(OC)c1OC | -6.29% (active) |
| COc1cc(-c2cc(C(=O)NCC(=O)Nc3ccc(C(C)=O)cc3)c3cc(F)ccc3n2)cc(OC)c1OC | 1.92% (active) |
| COc1ccc2c(c1OC)C(=O)N1c3ccccc3C(=O)N(Cc3ccccc3C)C21 (stereo not drawn) | -0.339% (inactive) |
| COc1cc(-c2cc(C(=O)Nc3cccc(C(=O)NC4CC4)c3)c3ccccc3n2)cc(OC)c1OC | -0.15% (active) |
| COc1ccc2c(c1OC)C(=O)N1c3ccccc3C(=O)N(Cc3ccccn3)C21 (stereo not drawn) | 1.21% (inactive) |
| COc1cc(-c2cc(C(=O)Nc3cccc(-c4nn[nH]n4)c3)c3ccccc3n2)cc(OC)c1OC | -2.86% (inactive) |
| COc1cc(-c2cc(C(=O)Nc3cccc(C(C)=O)c3)c3cc(F)ccc3n2)cc(OC)c1OC | -2.5% (active) |
